Where “and” joins values, the source holds several entries; their conditions need not be identical. Equal values may be shown once. Records with an inconclusive call do not appear. Some structures have more than one record in an assay (separate samples or runs), and their calls can disagree. Calls of active or inactive are those of the source. Rule for the calls, unless noted: active = hit-call score of the fitted dose curve at least 0.9, where 1 is the maximum; inactive = score below 0.9.
How the values were obtained:
[1] = CCTE_Mundy_HCI_Cortical_NOG_NeuriteCount: CCTE's Neurite Outgrowth Assay in rat cortical cells for Neurite Count, Mundy Lab (AID 2284212);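 note: cells fixed about two days after chemical exposure began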
Summary of the method: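 Neurite number per cell from high-content imaging of betaIII-tubulin immunostaining, with Hoechst nuclear counterstain.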

[2] = CCTE_Mundy_HCI_Cortical_NOG_NeuriteLength: CCTE's Neurite Outgrowth Assay in rat cortical cells for Neurite Length, Mundy Lab (AID 2284213);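 note: neurites imaged about 48 to 50 h after chemical exposure began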
Summary of the method: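 Neurite length was read by high-content imaging of βIII-tubulin-labelled neurites in rat primary cortical cultures. Activity was fitted relative to DMSO.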

[3] = CCTE_Mundy_HCI_Cortical_Synap_Neur_Matur_NeuriteLength: CCTE's Synaptogenesis and Neurite Maturation Assay in rat cortical cells for Neurite Length, Mundy Lab (AID 2284214)
Summary of the method: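 Rat primary cortical cells were plated, treated with AraC at DIV 5 to arrest glial growth, then chemical-dosed with media change at DIV 7 through DIV 12. Fixed cells stained for MAP2, synaptophysin and Hoechst; neurite length quantified by high-content imaging.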

[4] = CCTE_Mundy_HCI_Cortical_Synap_Neur_Matur_NeuriteSpotCountPerNeuron: CCTE's Synaptogenesis and Neurite Maturation Assay in rat cortical cells for Neurite Spot Count per Neuron Count, Mundy Lab (AID 2284215)
Summary of the method: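 High-content imaging counts synaptophysin puncta along MAP2-labelled neurites per neuron after chemical exposure of rat cortical cells from DIV 7 to termination at DIV 12 (AraC added DIV 5). Loss of signal relative to DMSO.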

[5] = TAMU_PeakParms_SingleDonor1434_Chronotropy: Texas A&M University (TAMU) 1.5-hr Human Induced Pluripotent Stem Cell (iPSC)-derived Cardiomyocytes Calcium (Ca+2) Flux Assay for Cardiotoxicity: Chronotropy (changes in peak frequency) (AID 2284217); conditions: actives raise or lower the signal
Summary of the method: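 iPSC-CMs, donor 1434; 4 conc (0.2–100 uM), 0.5% v/v DMSO, 90 min, 37C/5% CO2; Ca2+ flux fluorescence → peak.freq.avg; peak.freq.avg = 0 dropped; bidirectional fit vs DMSO; EC05 POD.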

[6] = CCTE_Mundy_HCI_Cortical_Synap_Neur_Matur_SynapseCount: CCTE's Synaptogenesis and Neurite Maturation Assay in rat cortical cells for Synapse Count, Mundy Lab (AID 2284218)
Summary of the method: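 Rat primary cortical cells in 96-well plates received AraC at DIV 5 and were dosed with chemicals at DIV 7 with media change, through DIV 12 (288.33 h). Synapses per neuron counted by high-content imaging of MAP2/synaptophysin/Hoechst staining, versus DMSO baseline.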

[7] = CCTE_Mundy_HCI_hN2_NOG_NeuriteLength: CCTE's Neurite Outgrowth Assay in human hN2 cells for Neurite Length, Mundy Lab (AID 2284220; active = hit-call score of the fitted dose curve at least 0.9, where 1 is the maximum)
Summary of the method: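 Read-out is neurite length from high-content imaging of βIII-tubulin/Alexa Fluor-488-labelled neurons, referenced to DMSO controls.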

[8] = CCTE_Mundy_HCI_hN2_NOG_NeuronCount: CCTE's Neurite Outgrowth Assay in human hN2 cells for Neuron Count, Mundy Lab (AID 2284221; active = hit-call score of the fitted dose curve at least 0.9, where 1 is the maximum)
Summary of the method: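 Read-out is the number of betaIII-tubulin-positive neurons imaged by automated high-content analysis, with DMSO as negative control.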

[9] = CCTE_Mundy_HCI_Cortical_Synap_Neur_Matur_CellBodySpotCount: CCTE's Synaptogenesis and Neurite Maturation Assay in rat cortical cells for Cell Body Spot Count, Mundy Lab (AID 2284223)
Summary of the method: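 High-content imaging counts synaptophysin puncta on neuronal cell bodies per neuron after MAP2/synaptophysin immunostaining. Rat primary cortical cells, glia arrested with AraC at DIV 5, were exposed DIV 7–12; signal decrease measured against DMSO.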

[10] = CCTE_Mundy_HCI_hNP1_Pro_ResponderAvgInten: CCTE's Proliferation Assay in human neuroprogenitor cells, Mundy Lab (AID 2284224; active = hit-call score of the fitted dose curve at least 0.9, where 1 is the maximum;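 note: human neural progenitor cells hNP1 derived from WA09 embryonic stem cells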)
Summary of the method: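 Proliferation read as average intensity of BrdU-positive cells, imaged at 26.25 h post-dosing: chemical exposure started after 40–44 h culture, BrdU during final 4 h, paraformaldehyde fixation. Positive-direction fit relative to DMSO.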

[11] = UKN2_HCS_IMR90_cell_viability: Viability Assessment in the University of Konstanz (UKN) Leist Lab Neural Crest Cell Migration Assay in human induced IMR90 Pluripotent Stem Cells (UKN2) (AID 2284233);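 note: viability of neural crest cells differentiated from IMR90 iPSC measured by calcein-AM fluorescence imaging; cells exposed to compound for 24 h after a 24 h migration phase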
Summary of the method: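 Neural crest cells derived from IMR90 iPSC migrate into a stopper-free zone for 24 h in EGF/FGF medium, then are exposed to compound for 24 h. Viability assessed by calcein-AM and Hoechst staining with high-content imaging, fitted bidirectionally versus DMSO.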

[12] = TAMU_HCS_1.5hr_SingleDonor1434_Cytotoxicity: Cytotoxicity Assessment using High-content Screening (HCS) Fluorescent Imaging for the Texas A&M University (TAMU) 1.5-hr Human Induced Pluripotent Stem Cell (iPSC)-derived Cardiotoxicity Assay (AID 2284234; active = hit-call score of the fitted dose curve at least 0.9, where 1 is the maximum)
Summary of the method: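 Human iPSC-derived cardiomyocytes dosed at 0.2, 1, 10, 100 uM final (0.5% DMSO) for 90 min at 37 C. Hoechst 33342-stained nuclei counted by 10x high-content imaging; POD is EC10, a 10% drop in total cell count versus DMSO.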

[13] = CCTE_Mundy_HCI_Cortical_NOG_NeuronCount: CCTE's Neurite Outgrowth Assay in rat cortical cells for Neuron Count, Mundy Lab (AID 2284236; active = hit-call score of the fitted dose curve at least 0.9, where 1 is the maximum;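 note: neurons counted by imaging betaIII-tubulin and Hoechst stained cortical cells; cells exposed to compound for about 48 hours before fixation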)
Summary of the method: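 Read-out: neuron number by high-content imaging of betaIII-tubulin (Alexa Fluor-488) and Hoechst-labelled rat primary cortical cells.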

[14] = CCTE_Mundy_HCI_Cortical_NOG_BPCount: CCTE's Neurite Outgrowth Assay in rat cortical cells for Branch Point Count, Mundy Lab (AID 2284237);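 note: branch points counted about two days after chemical exposure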
Summary of the method: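 Measured 50.33 h after dosing, this morphology endpoint uses rat primary cortical cultures labelled for betaIII-tubulin. Branch points are quantified by high-content imaging, with DMSO as negative control and baseline.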

[15] = CCTE_Mundy_HCI_hNP1_Casp3_7: CCTE's Caspase-Glo 3/7 Assay in human neuroprogenitor cells for Apoptosis, Mundy Lab (AID 2284240)
Summary of the method: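 Luminescent caspase-3/7 readout, 26.5 h post-dose, in human neural progenitor cells from WA09 embryonic stem cells. Cells grew 40–44 h at 37 °C, 5% CO2 before chemical addition. Activity analysed as signal increase over DMSO baseline.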

[16] = CCTE_Mundy_HCI_hNP1_CellTiter: CCTE's Cell Titer-Glo 2 Assay in human neuroprogenitor cells for Viability, Mundy Lab (AID 2284241; active = hit-call score of the fitted dose curve at least 0.9, where 1 is the maximum;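 note: a hit is a drop in ATP luminescence versus DMSO meaning reduced viability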)
Summary of the method: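 Viability read as luminescent ATP content (CellTiter-Glo, 30 min room temperature) twenty-four hours after dosing, relative to DMSO. Cells: WA09-derived hNP1 neuroprogenitors on poly-L-ornithine/laminin, plated 40 to 44 hours before chemical.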

[17] = CCTE_Mundy_HCI_Cortical_Synap_Neur_Matur_NeuronCount: CCTE's Synaptogenesis and Neurite Maturation Assay in rat cortical cells for Neuron Count, Mundy Lab (AID 2284242; active = hit-call score of the fitted dose curve at least 0.9, where 1 is the maximum;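 note: hits reduce neuron count versus DMSO baseline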)
Summary of the method: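 Rat primary cortical cells received AraC at DIV 5 to arrest glia, then were dosed with chemicals at DIV 7 through DIV 12. Fixed cells were stained for nuclei, MAP2 and synaptophysin, and neurons were counted by high-content imaging relative to DMSO.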

[18] = IUF_NPC2c_oligodendrocyte_migration_120hr: Leibniz Research Institute for Environmental Medicine (IUF) 120-hour Neural Progenitor Cell Migration Assay for Oligodendrocyte Migration (NPC2c) (AID 2284297);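 note: O4-positive oligodendrocyte migration distance divided by radial glia migration distance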
Summary of the method: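 Exposure runs 5 days from differentiation onset at 37C, seven concentrations plus solvent control, DMSO at most 0.1%, applied to primary hNPC spheres on laminin. After fixation, O4 immunostaining gives oligodendrocyte distance from the sphere core, relative to radial glia migration.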

[19] = IUF_NPC2a_radial_glia_migration_120hr: Leibniz Research Institute for Environmental Medicine (IUF) 120-hour Neural Progenitor Cell Migration Assay for Radial Glia Migration (NPC2a) (AID 2284298)
Summary of the method: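 Migration distance in um, sphere core edge to migration-area edge, derived by nuclei-density algorithm from Hoechst images after 120 h compound exposure. Primary hNPC spheres differentiated on poly-D-lysine/laminin in N2 medium, 37C; medium half-replaced day 3.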

[20] = IUF_NPC2a_radial_glia_migration_72hr: Leibniz Research Institute for Environmental Medicine (IUF) 72-hour Neural Progenitor Cell Migration Assay for Radial Glia Migration (NPC2a) (AID 2284299)
Summary of the method: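 Human fetal cortex (GW 16-19) neural progenitor spheres, 0.3 mm, plated on poly-D-lysine/laminin in N2 differentiation medium with compound from day 0. Radial glia migration distance (um, sphere core edge to migration edge) measured manually in four directions on 72 h brightfield images; well mean used.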

[21] = IUF_NPC2b_neuronal_migration_120hr: Leibniz Research Institute for Environmental Medicine (IUF) 120-hour Neural Progenitor Cell Migration Assay for Neuron Migration (NPC2b) (AID 2284300)
Summary of the method: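 TUBB3-positive neurons are imaged after 120 h of differentiation, and their mean distance from the sphere edge is normalised to radial glia migration. Single 0.3 mm fetal hNPC spheres on poly-D-lysine/laminin received 7 compound concentrations, ≤0.1% DMSO, refreshed at day 3.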

[22] = IUF_NPC3_neuronal_differentiation_120hr: Leibniz Research Institute for Environmental Medicine (IUF) 120-hour Neuronal Differentiation Assay (NPC3) (AID 2284301)
Summary of the method: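 Human fetal (GW 16-19) neural progenitor spheres (0.3 mm) plated on poly-D-lysine/laminin in N2 differentiation medium, exposed 120 h at 37C with half-medium renewal day 3; 7 concentrations. TUBB3+ cells as % of Hoechst nuclei, CNN-identified; DMSO baseline.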

[23] = IUF_NPC4_neurite_length_120hr: Leibniz Research Institute for Environmental Medicine (IUF) 120-hour Neuronal Morphology Assay for Neurite Length (NPC4) (AID 2284302)
Summary of the method: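 Human fetal neural progenitor spheres (0.3 mm) plated on poly-D-lysine/laminin in N2 differentiation medium, exposed from day 0 for 120 h with half-medium refresh at day 3, 37C. Mean neurite length (um) of TUBB3-positive neurons from skeletonized immunostaining images; DMSO ≤0.1%.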

[24] = IUF_NPC4_neurite_area_120hr: Leibniz Research Institute for Environmental Medicine (IUF) 120-hour Neuronal Morphology Assay for Neurite Area (NPC4) (AID 2284305; active = hit-call score of the fitted dose curve at least 0.9, where 1 is the maximum)
Summary of the method: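 Human fetal neural progenitor spheres (0.3 mm) plated on poly-D-lysine/laminin in N2 differentiation medium, exposed 120 h (7 concentrations, DMSO ≤0.1%, half-medium refresh day 3). Fixed, TUBB3 immunostained; mean neurite area per neuron by Omnisphero skeletonization.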

[25] = IUF_NPC2-5_cytotoxicity_120hr: Cytotoxicity Assessment at 120 hours in the Leibniz Research Institute for Environmental Medicine (IUF) Neural Progenitor Cell Migration and Differentiation Assay (NPC2-5) (AID 2284307; active = hit-call score of the fitted dose curve at least 0.9, where 1 is the maximum;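 for AC50: LDH released into supernatant as membrane damage marker via resorufin fluorescence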)
Summary of the method: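 Membrane-integrity loss measured as LDH activity in medium supernatant via resazurin-to-resorufin fluorescence after 120 h exposure. hNPC spheres from GW 16-19 fetal cortex differentiated on poly-D-lysine/laminin, 37C, medium half-refreshed day 3; seven concentrations, DMSO max 0.1%.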

[26] = IUF_NPC2-5_cell_number_120hr: Cell Number Assessment at 120 hours in the Leibniz Research Institute for Environmental Medicine (IUF) Neural Progenitor Cell Migration and Differentiation Assay (NPC2-5) (AID 2284308);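 note: count of Hoechst-stained nuclei in migration zone around plated human neural progenitor spheres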
Summary of the method: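 Counting of all Hoechst-stained nuclei in the migration area at 120 h, versus DMSO control. Primary hNPC spheres differentiated on poly-D-lysine/laminin in N2 medium at 37C, dosed from day 0 (7 concentrations, DMSO ≤0.1%), half-refed day 3.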

[27] = IUF_NPC2-5_viability_120hr: Viability Assessment at 120 hours in the Leibniz Research Institute for Environmental Medicine (IUF) Neural Progenitor Cell Migration and Differentiation Assay (NPC2-5) (AID 2284312)
Summary of the method: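 Human fetal neural progenitor spheres (0.3 mm) plated on poly-D-lysine/laminin in N2 differentiation medium, exposed 120 h with half-medium refresh at day 3. Viability by alamar blue resazurin fluorescence; 7 concentrations, DMSO max 0.1%.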

[28] = CCTE_Mundy_HCI_iCellGluta_NOG_NeuriteLength: CCTE's Neurite Outgrowth Assay in iCellGluta cells for Neurite Length, Mundy Lab (AID 2284318; active = hit-call score of the fitted dose curve at least 0.9, where 1 is the maximum)
Summary of the method: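 Automated high-content imaging of betaIII-tubulin (Alexa Fluor-488) and Hoechst-stained cells gave neurite length, normalized to the DMSO baseline.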

[29] = TAMU_PeakParms_SingleDonor1434_Asystole: Texas A&M University (TAMU) 1.5-hr Human Induced Pluripotent Stem Cell (iPSC)-derived Cardiomyocytes Calcium (Ca+2) Flux Assay for Cardiotoxicity: Asystole (quiescence of beating) (AID 2284328; active = hit-call score of the fitted dose curve at least 0.9, where 1 is the maximum)
Summary of the method: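 Donor 1434 iPSC-cardiomyocytes exposed 90 min at 37C, 5% CO2, to 0.2, 1, 10 and 100 uM in 0.5% DMSO. Ca2+ dye fluorescence gave average peak frequency; POD is EC95, a 95% beat-rate drop versus controls.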

[30] = IUF_NPC1_cytotoxicity_72hr: Cytotoxicity Assessment at 72 hours in the Leibniz Research Institute for Environmental Medicine (IUF) Neural Progenitor Cell Proliferation Assay (NPC1) (AID 2284332; active = hit-call score of the fitted dose curve at least 0.9, where 1 is the maximum;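 note: rising LDH signal means more cytotoxicity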)
Summary of the method: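 Single human fetal cortex neural progenitor spheres (GW 16-19, 0.25-0.35 mm) in EGF/FGF proliferation medium were exposed to compound for 72 h at 37C without renewal. Medium LDH release was read as resorufin fluorescence and fitted as gain-of-signal.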

[31] = CCTE_Mundy_HCI_iCellGluta_NOG_NeuronCount: CCTE's Neurite Outgrowth Assay in iCellGluta cells for Neuron Count, Mundy Lab (AID 2284340; active = hit-call score of the fitted dose curve at least 0.9, where 1 is the maximum;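 note: cells fixed about 48 h after compound addition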)
Summary of the method: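 Neuron count read by automated high-content imaging of Hoechst 33342 and betaIII-tubulin/Alexa Fluor-488 labelling in human iPSC glutamatergic neurons. Activity fitted relative to DMSO.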

[32] = CCTE_Mundy_HCI_iCellGluta_NOG_NeuriteCount: CCTE's Neurite Outgrowth Assay in iCellGluta cells for Neurite Count, Mundy Lab (AID 2284342; active = hit-call score of the fitted dose curve at least 0.9, where 1 is the maximum;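 note: chemical exposure about 48 hours starting 2 hours after plating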)

Measured: AC50

[CH3][Hg][Cl]
active: [1] 493 nM | [2] 222 nM and 316 nM | [3] 428 nM | [4] 576 nM | [5] 21200 nM | [6] 582 nM | [7] 99 nM | [8] 172 nM | [10] 2120 nM | [11] 5000 nM | [12] 8350 nM | [13] 708 nM and 631 nM | [14] 244 nM | [15] 1150 nM | [16] 9570 nM | [17] 850 nM | [18] 128 nM | [19] 1.05 µM and 160 nM | [20] 1.11 µM and 255 nM | [21] 138 nM | [22] 325 nM and 124 nM | [23] 298 nM and 69.7 nM | [24] 629 nM and 78.3 nM | [25] 275 nM | [26] 823 nM and 130 nM | [27] 276 nM | [28] 76.3 nM | [31] 80.6 nM | [32] 96.5 nM
inactive: [9] | [18] | [21] | [25] | [27] | [29] | [30]

Source: PubChem BioAssay (EPA / NIEHS)
